Activity calls are given as the source filed them.

A short description of assay [1]: compounds binding Alexa647 anti-His antibody – biochemical, small-molecule microarray, 635 nm fluorescence, artefact control for SMM control protein annotation, primary screen (AID 1128).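 Further: score merges feature fluorescence with signal-to-noise for each printed compound spot.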 Particulars: higher = more signal.
The subject of assay [2] is Human papillomavirus type 1a E7 protein (residues 1-88). Briefly: HPV1a E7 small-molecule binders, primary screen, biochemical, small-molecule microarray, residues 1-88, 635 nm (AID 1129). The settings on record: small-molecule microarray binding, fluorescence 635 nm; higher = more signal.
The target in assay [3] is Focal adhesion kinase 1 (Homo sapiens) (UniProt Q05397). Briefly: PTK2 protein binding on printed compound slides – biochemical, small-molecule microarray, 635/667 nm fluorescence, BSA, DTT, primary screen (AID 1130).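 Further: composite of spot emission at 667 nm and signal to noise over triplicate slides.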 The settings on record: 635 nm fluorescence, higher = more signal.
Focal adhesion kinase 1 (Homo sapiens), sequence (Q05397 whole entry, looked up): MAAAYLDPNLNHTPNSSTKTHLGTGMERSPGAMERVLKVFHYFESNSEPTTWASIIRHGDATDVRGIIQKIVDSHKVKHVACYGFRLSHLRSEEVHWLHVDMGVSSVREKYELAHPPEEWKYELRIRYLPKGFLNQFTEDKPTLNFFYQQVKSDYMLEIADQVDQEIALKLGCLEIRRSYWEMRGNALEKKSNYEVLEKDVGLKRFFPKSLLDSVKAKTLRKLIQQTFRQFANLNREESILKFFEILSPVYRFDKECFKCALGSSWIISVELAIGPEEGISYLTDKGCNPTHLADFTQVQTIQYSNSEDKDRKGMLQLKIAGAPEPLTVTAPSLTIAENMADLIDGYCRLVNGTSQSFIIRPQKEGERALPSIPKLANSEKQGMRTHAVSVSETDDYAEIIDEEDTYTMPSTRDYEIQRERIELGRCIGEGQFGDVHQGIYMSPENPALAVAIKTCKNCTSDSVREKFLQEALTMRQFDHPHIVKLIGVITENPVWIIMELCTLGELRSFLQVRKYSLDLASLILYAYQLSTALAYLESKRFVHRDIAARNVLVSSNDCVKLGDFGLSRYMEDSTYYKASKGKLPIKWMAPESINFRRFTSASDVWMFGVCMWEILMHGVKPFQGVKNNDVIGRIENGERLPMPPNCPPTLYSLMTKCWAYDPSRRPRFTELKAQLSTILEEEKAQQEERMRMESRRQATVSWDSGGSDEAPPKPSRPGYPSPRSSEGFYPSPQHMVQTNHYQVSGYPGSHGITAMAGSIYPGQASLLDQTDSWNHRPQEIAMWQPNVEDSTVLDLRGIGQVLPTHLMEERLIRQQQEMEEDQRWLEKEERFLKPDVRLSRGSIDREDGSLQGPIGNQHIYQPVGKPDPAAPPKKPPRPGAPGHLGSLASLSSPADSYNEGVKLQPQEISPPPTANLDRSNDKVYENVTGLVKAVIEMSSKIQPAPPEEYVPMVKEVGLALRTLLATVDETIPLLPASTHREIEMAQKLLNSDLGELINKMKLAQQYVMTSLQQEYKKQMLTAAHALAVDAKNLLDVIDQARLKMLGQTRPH
In assay [4] the test system is Fibrinogen (Alexa647-labelled). Briefly: Alexa647-fibrinogen binding to printed small molecules – biochemical, small-molecule microarray, 635/667 nm fluorescence, artefact control for SMM control-protein annotation, profiling panel (AID 1131).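 Further: z-score merges 667 nm fluorescence with per-spot signal-to-noise over triplicate slides.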 Particulars: fibrinogen-A647 binding fluorescence, higher = more signal.
Assay [5] has as its target Follistatin (Homo sapiens) (UniProt P19883). The assay is described as follows: FST protein binding to printed compounds – biochemical, small-molecule microarray, 635/667 nm fluorescence, primary screen (AID 1132). The settings on record: 635 nm fluorescence, higher = more signal.
The target in assay [6] is Fibroblast growth factor 2 (Homo sapiens) (UniProt P09038). The assay is described as follows: basic fibroblast growth factor binding to printed compounds – biochemical, small-molecule microarray, 635/667 nm fluorescence, primary screen (AID 1133). The settings on record: FGF2, fluorescence 635/667, higher = more signal.
Fibroblast growth factor 2 (Homo sapiens), sequence (P09038 whole entry, looked up): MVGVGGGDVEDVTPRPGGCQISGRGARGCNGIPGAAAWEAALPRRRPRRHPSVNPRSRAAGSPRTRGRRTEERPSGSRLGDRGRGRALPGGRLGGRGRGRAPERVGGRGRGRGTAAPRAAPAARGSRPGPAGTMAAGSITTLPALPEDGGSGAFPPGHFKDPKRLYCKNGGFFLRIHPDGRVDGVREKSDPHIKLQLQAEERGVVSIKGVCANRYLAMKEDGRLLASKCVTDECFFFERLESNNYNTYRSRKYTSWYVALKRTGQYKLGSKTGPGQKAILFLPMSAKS
Assay [7] in a line: JC-1 mitochondrial potential readout, lung cancer cells – cell-based, A549, JC-1 fluorescence, basal, 24 h, 100 nL, profiling panel (AID 1138).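 Further: A549 lung adenocarcinoma cells under basal conditions with no added stimulus; test concentration not given here.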 Particulars: higher = more signal.
For the next assay, the system named is Lefty1. The assay is described as follows: Lefty1 protein binding to printed compounds – biochemical, small-molecule microarray, 635/667 nm fluorescence, primary screen (AID 1139). The settings on record: fluorescence 635/667, higher = more signal.
In assay [8] the test system is wheat germ agglutinin (Triticum aestivum), Alexa647-labelled. Briefly: Alexa647-WGA lectin binding to printed small molecules – biochemical, small-molecule microarray, 635/667 nm fluorescence, artefact control for SMM control-protein annotation, profiling panel (AID 1140).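 Further: score merges 667 nm feature emission with signal to noise over triplicate slides.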 Particulars: WGA-A647 binding, 635 nm fluorescence, higher = more signal.
Assay [9] addresses Luciferin 4-monooxygenase (Photinus pyralis) (UniProt P08659). Briefly: inhibition of purified Photinus pyralis luciferase – biochemical, luminescence, purified enzyme, 2006 set, primary screen (AID 1141).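 Further: cell-free assay with purified firefly luciferase at 100 ng per well in PBS; test concentration not given here.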 The settings on record: purified firefly luciferase, SteadyGlo luminescence, 30 min; higher = more signal, called active from +8 up or from −8 down.

Luciferin 4-monooxygenase (Photinus pyralis), sequence (P08659 whole entry, looked up): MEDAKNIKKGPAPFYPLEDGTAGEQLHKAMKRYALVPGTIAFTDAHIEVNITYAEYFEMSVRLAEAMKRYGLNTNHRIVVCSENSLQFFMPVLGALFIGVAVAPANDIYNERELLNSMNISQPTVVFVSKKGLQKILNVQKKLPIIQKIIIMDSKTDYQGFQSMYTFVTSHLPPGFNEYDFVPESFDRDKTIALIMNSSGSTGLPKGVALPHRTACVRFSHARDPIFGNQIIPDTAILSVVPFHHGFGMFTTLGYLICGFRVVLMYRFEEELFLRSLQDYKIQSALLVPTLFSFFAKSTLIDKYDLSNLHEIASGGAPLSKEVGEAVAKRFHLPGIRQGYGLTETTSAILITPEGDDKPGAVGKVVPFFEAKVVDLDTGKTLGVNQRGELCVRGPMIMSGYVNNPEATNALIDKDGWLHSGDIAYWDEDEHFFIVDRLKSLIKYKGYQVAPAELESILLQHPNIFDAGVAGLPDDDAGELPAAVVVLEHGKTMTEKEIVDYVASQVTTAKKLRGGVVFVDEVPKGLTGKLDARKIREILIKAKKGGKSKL
Follistatin (Homo sapiens), sequence (P19883 whole entry, looked up): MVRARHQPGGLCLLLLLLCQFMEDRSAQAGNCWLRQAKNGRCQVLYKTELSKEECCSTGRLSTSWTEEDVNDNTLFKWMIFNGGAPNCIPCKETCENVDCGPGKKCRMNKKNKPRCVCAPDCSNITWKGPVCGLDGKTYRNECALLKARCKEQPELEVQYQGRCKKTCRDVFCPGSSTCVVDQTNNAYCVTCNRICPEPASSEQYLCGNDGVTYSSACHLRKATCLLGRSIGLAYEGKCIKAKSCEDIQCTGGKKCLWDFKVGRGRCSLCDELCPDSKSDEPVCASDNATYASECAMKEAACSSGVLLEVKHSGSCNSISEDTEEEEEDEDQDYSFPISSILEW

Take `CC(C)=CCCC(C)=CCON=C1C[C@@H](O)[C@@H](O)[C@@H]2[C@@H]3C(=O)N(Cc4ccc5c(c4)OCO5)C(=O)[C@@H]3CC[C@@H]12`: the composite z-score turned out to be 1.05 in [1]; 1.14 in [2]; 0.597 in assay [3]; 0.558 in [4]; 1.18 in assay [5]; 0.414 in assay [6]. The composite z-score in the assay on Lefty1 worked out at 0.709; in assay [8], 0.574. In addition, the values for the z-score in assay [7] and in assay [9] were -0.286 and 0.696 (inactive), respectively.
`COc1ccc(COC(=O)NN=C2C[C@@H](O)[C@@H](O)[C@@H]3[C@@H]4C(=O)N(C[C@@H]5CCCO5)C(=O)[C@@H]4CC[C@@H]23)cc1`: the composite z-score in [1] is 0.365; in assay [2], 0.275; in [3], -0.2; in assay [4] it was 0.953; in assay [5], 0.0253; in assay [6], 0.104. Also, the results for the composite z-score (in the assay with Lefty1; in assay [8]) were 0.0359 and 0.627, respectively. The z-score in assay [7] was 0.883; in [9], 0.181 (inactive).
Consider `CO[C@H]1C[C@@H]2C[C@H](O)CC(CC(=O)O[C@@H](C=CCC(C)C)C[C@@H]3CC[C@H](C)[C@@H](C1)O3)O2`, for which the composite z-score in [1] is 0.583; in assay [2], 0.959; in assay [3] it was 0.122; in assay [4], 0.707; in assay [5], 0.719; in [6], 0.361. In addition, the composite z-score in the assay on Lefty1 was found to be 0.749; in assay [8], 0.0954. Besides, the z-score in assay [7] was -0.589; in assay [9], -0.0042 (inactive).
For the compound `CCOC(=O)[C@H](Cc1ccccc1)NC(=O)CCC1CC(OC(=O)NCc2cccc3ccccc23)CC2(CCCC(COC(=O)NCCc3ccccc3OC)O2)O1` (stereo not given in full), the composite z-score in [1] was 0.704; in [2], 0.79; in [3], 0.201; in assay [4], 0.287; in [5], 0.798; in assay [6] it was 0.793. Further, the composite z-score came out at 0.99 in the assay with Lefty1 and 0.404 in [8]. Moreover, the z-score was -0.538 in [7] and 0.821 (inactive) in assay [9].
Turning to `CC(CCN1CCCc2nc(C)c(C)cc21)=NO[C@H](C)c1cn([C@H](CO)Cc2ccccc2)nn1`, the composite z-score in assay [1] came to 0.906; in [2], 0.474; in assay [3] it was 0.402; in assay [4], 0.166; in assay [5], 0.564; in assay [6] it was 0.559. Also, the composite z-score was 0.931 with Lefty1 and 0.108 in assay [8]. Further, the z-score is -0.776 in [7] and 0.0837 (inactive) in [9].
With `COC(OC)[C@@H](C)[C@H](OC)[C@@H](C)[C@H](OC)c1ccccc1`, the composite z-score in [1] was -0.504; in assay [2] it was 0.104; in assay [3] it was -0.043; in assay [4], -0.353; in assay [5] it was 0.144; in assay [6], 0.142. For the same compound, the figures for the composite z-score (in the assay on Lefty1; in assay [8]) were 0.253 and -0.0965, respectively. The z-score was 2.15 in assay [7] and -1.67 (inactive) in assay [9].
Turning to `O=C1[C@H]2CCn3c(=O)n(Cc4cc5c(cc4Cl)OCO5)c(=O)n3[C@H]2[C@H](O)[C@@H]2O[C@H]12`, the composite z-score in [1] was 0.85; in [2] it was -0.542; in [3] it was -0.255; in [4] it was 0.855; in assay [5], 0.596; in [6] it was 0.299. Besides, the composite z-score in the assay with Lefty1 was 0.298; in assay [8], 0.176. For the same compound, the results for the z-score in assay [7] and in assay [9] were -0.512 and -1.44 (inactive), respectively.
As to `CC(C)(C)N1C(=O)[C@H]2[C@H]3[C@H](O)[C@H](O)CC(=NOC[C@@H](O)COCc4ccco4)[C@H]3CC[C@H]2C1=O`, the composite z-score in assay [1] is 0.606; in assay [2], 0.237; in assay [3] it was -0.136; in assay [4], 0.0824; in assay [5], -0.22; in assay [6] it was 0.249. Besides, the values for the composite z-score (in the assay with Lefty1; in assay [8]) were -0.0429 and 0.495, respectively. For the same compound, the z-score in [7] is 0.0624; in assay [9], -0.011 (inactive).
With `CON=C(C)CCC(=O)OC[C@H]1O[C@H](C#Cc2ccccc2)C=C[C@@H]1Oc1ccc(C)cc1`, the composite z-score was 0.377 in [1]; 0.54 in [2]; 0.122 in assay [3]; 0.354 in assay [4]; 0.398 in assay [5]; 0.344 in assay [6]. Further, the composite z-score with Lefty1 was determined as 0.569; in assay [8] it was 0.279. The z-score in assay [7] was -0.656; in assay [9] it was -3.61 (inactive).
Consider `COC(=O)[C@H](C)NC(=O)CCC1CC(OC(=O)NCCc2ccc(F)cc2)CC2(CCCC(COC(=O)NCCc3ccccc3OC)O2)O1` (stereo not given in full), for which the composite z-score is 0.706 in assay [1]; 1.12 in assay [2]; 0.0694 in [3]; 0.733 in [4]; 1.18 in [5]; 0.591 in assay [6]. Moreover, the composite z-score in the assay with Lefty1 was determined as 0.554; in assay [8] it was 0.432. In addition, the z-score in assay [7] is 0.625; in [9] it was 0.484 (inactive).
As to `CO[C@@H](C(C)C)[C@@H](C)C1OC(=O)CC1O` (stereo not given in full), the composite z-score in [1] was -0.647; in assay [2] it was -0.579; in [3], 0.0539; in [4], -1.29; in [5] it was -0.989; in [6], -0.278. Also, the composite z-score in the assay with Lefty1 is -0.633; in assay [8] it was -0.282. Moreover, the z-score in assay [7] is 0.000179; in [9], 0.159 (inactive).
On to `CCN1C(=O)[C@H]2[C@H]3[C@H](O)[C@H](O)CC(=NO[C@@H]4O[C@H](COC(C)=O)[C@@H](OC(C)=O)[C@H](OC(C)=O)[C@H]4OC(C)=O)[C@@H]3CC[C@H]2C1=O`, for which the composite z-score in [1] is -0.36; in assay [2], 0.839; in [3], 0.211; in assay [4], 0.744; in [5], 0.898; in assay [6], 0.747. In addition, the composite z-score in the assay with Lefty1 stood at 1.6; in assay [8], 0.696. The z-score in assay [7] is -0.282; in [9] it was 1.15 (inactive).
`CCOC(=O)NN=C1C[C@@H](O)[C@@H](O)[C@@H]2[C@@H]3C(=O)N(CC)C(=O)[C@@H]3CC[C@H]12`: the composite z-score in [1] was 0.241; in [2] it was -0.351; in [3], 0.105; in [4] it was 0.569; in assay [5], -0.408; in assay [6], 0.0278. Besides, the composite z-score in the assay with Lefty1 was 0.0358; in assay [8] it was 0.195. The results for the z-score in assay [7] and in assay [9] were -0.00768 and -0.557 (inactive), respectively.
Turning to `COC(=O)[C@H](C)NC(=O)CCC1CC(OC(=O)NCCc2ccc(F)cc2)CC2(CCCC(COC(=O)NCc3ccccc3)O2)O1` (stereo not given in full), the composite z-score in assay [1] amounted to 0.36; in assay [2], 0.775; in assay [3] it was 0.0965; in assay [4], 0.911; in [5] it was 0.913; in assay [6] it was 1.13. Besides, the composite z-score came to 0.875 in the assay with Lefty1 and 0.0915 in assay [8]. Moreover, the z-score was 0.708 in assay [7] and 0.835 (inactive) in assay [9].
As for `CC(CCC(=O)OC[C@H]1O[C@H](C#Cc2ccccc2)C=C[C@@H]1Oc1ccc(C)cc1)=NOC(C)CN1CCCc2nc(C)c(C)cc21` (stereo not given in full), the composite z-score in [1] was determined as 1.09; in [2], 0.886; in [3] it was 0.659; in [4], 0.564; in assay [5] it was 0.686; in [6], 0.507. Also, the values for the composite z-score (with Lefty1; in assay [8]) were 0.596 and 0.418, respectively. Further, the z-score in [7] was 0.238; in assay [9] it was 0.0139 (inactive).
Consider `CON=C(C)CCN1CCCc2nc(C)c(C)cc21`, for which the composite z-score is 1.15 in assay [1]; 0.476 in [2]; -0.0211 in [3]; 0.613 in assay [4]; 0.632 in assay [5]; 0.653 in assay [6]. Moreover, the composite z-score turned out to be 1.05 in the assay with Lefty1 and 0.201 in assay [8]. Besides, the z-score in assay [7] was 1.45; in assay [9], 0.267 (inactive).
Turning to `O=C1CCCC=C1C(O)c1ccc([N+](=O)[O-])cc1` (stereo not given), the composite z-score was -0.162 in [1]; 0.154 in [2]; -0.126 in assay [3]; -0.101 in assay [4]; -0.102 in assay [5]; 0.511 in [6]. The composite z-score with Lefty1 is 0.0283; in [8] it was -0.199. The z-score is -0.115 in [7] and -0.171 (inactive) in assay [9].
